The results in this text go back to PubChem BioAssay (EPA / NIEHS).

Records with an inconclusive call do not appear. More than one record can exist for a structure, and the calls need not agree. The source made the active and inactive calls. The calls were made as follows, unless noted: active = hit-call score of the fitted dose curve at least 0.9, where 1 is the maximum; inactive = score below 0.9.

Usually AC50 stands for the concentration giving half of the maximal activity seen.

Experiment [1] addresses Oxysterols receptor LXR-beta (Homo sapiens) (UniProt P55055). Put plainly: ATG_LXRb_TRANS: Attagene TRANS-FACTORIAL HepG2 Assay for human Liver X Receptor beta (LXRb) (AID 2282981; active = hit-call score of the fitted dose curve at least 0.9, where 1 is the maximum). The settings on record: HepG2 Attagene TRANS GAL4-LXRb reporter, mRNA. Summed up:
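Liver-derived HepG2 cells transfected with Gal4-responsive reporters were dosed for 24 h. Activation was scored as rise in reporter mRNA, by RT-PCR and capillary electrophoresis, above DMSO baseline.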

A short description of experiment [2]: ATG_M_32_TRANS: Attagene TRANS-FACTORIAL HepG2 Assay for M32 Transcription Factor (Internal Marker) (AID 2282984; active = hit-call score of the fitted dose curve at least 0.9, where 1 is the maximum;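 also: transcript level of a background control reporter unit measured by RT-PCR and capillary electrophoresis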). Particulars: HepG2 Attagene TRANS M32 internal marker reporter. In short, it runs like this: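 Fluorescence-detected mRNA induction, HepG2 liver cells, 24 h after dosing. Multiple GAL4-UAS reporter units introduced by transient transfection; background-control endpoint analysed for gain of signal against DMSO.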

Experiment [3] addresses Nuclear receptor subfamily 4 group A member 2 (Homo sapiens) (UniProt P43354). Put plainly: ATG_NURR1_TRANS: Attagene TRANS-FACTORIAL HepG2 Assay for human Nuclear Receptor Related Protein 1 (NURR1) (AID 2282985; active = hit-call score of the fitted dose curve at least 0.9, where 1 is the maximum). Particulars: HepG2 Attagene TRANS reporter, mRNA readout. Summed up:
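Chimeric NR-Gal4 proteins were expressed in human HepG2 cells bearing GAL4-UAS reporter units, and induced reporter mRNA was quantified 24 h post-dosing by RT-PCR and capillary electrophoresis.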

In experiment [4] the target is Transcriptional activator Myb (Homo sapiens) (UniProt P10242). Kind of experiment: ATG_Myb_CIS: Attagene CIS-FACTORIAL HepG2 Assay for human Myeloblastosis (Myb) Proto-Oncogene Transcription Factor (AID 2282986). The settings on record: HepG2 Attagene CIS-FACTORIAL Myb reporter transcription; actives raise or lower the signal. Summed up: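 HepG2 cells were transiently transfected with cis-regulated multiple reporter transcription units reflecting endogenous Myb activity, then exposed to compound for 24 hours. Reporter mRNA was measured by RT-PCR with capillary electrophoresis; bidirectional fitting versus DMSO baseline.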
Chain of Transcriptional activator Myb (Homo sapiens) (P10242 whole entry, looked up): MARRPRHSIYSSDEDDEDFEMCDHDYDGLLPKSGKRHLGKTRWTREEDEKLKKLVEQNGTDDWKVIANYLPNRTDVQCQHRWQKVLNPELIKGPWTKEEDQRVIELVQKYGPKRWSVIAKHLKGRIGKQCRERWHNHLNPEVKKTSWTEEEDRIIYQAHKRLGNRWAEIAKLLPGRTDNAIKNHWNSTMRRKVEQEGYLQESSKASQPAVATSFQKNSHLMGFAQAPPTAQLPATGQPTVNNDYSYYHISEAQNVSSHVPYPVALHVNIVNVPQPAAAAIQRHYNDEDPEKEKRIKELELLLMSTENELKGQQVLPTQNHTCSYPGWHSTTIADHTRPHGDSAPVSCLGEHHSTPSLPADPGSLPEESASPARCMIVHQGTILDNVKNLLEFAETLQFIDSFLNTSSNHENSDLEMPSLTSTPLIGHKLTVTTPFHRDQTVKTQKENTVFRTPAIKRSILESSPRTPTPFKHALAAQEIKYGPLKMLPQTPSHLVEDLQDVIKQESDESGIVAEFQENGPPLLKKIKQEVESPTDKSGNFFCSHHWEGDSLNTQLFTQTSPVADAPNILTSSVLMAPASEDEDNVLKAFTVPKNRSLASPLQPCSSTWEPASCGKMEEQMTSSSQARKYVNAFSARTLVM

Experiment [5] deals with Nuclear respiratory factor 1 (Homo sapiens) (UniProt Q16656). Put plainly: ATG_NRF1_CIS: Attagene CIS-FACTORIAL HepG2 Assay for human Nuclear Respiratory Factor 1 (NRF1) Orphan Gene (AID 2282987). The settings on record: HepG2 NRF1 cis-element reporter, Attagene multiplex; actives raise or lower the signal. In short, it runs like this: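 HepG2 cells transiently transfected with multiple reporter transcription units under cis-regulatory promoter control, so endogenous transcription-factor activity is read. After 24 h compound exposure, reporter mRNA quantified by RT-PCR, fluorescent labelling, HpaI digestion and capillary electrophoresis; bidirectional fitting versus DMSO.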
Chain of Nuclear respiratory factor 1 (Homo sapiens) (Q16656 whole entry, looked up): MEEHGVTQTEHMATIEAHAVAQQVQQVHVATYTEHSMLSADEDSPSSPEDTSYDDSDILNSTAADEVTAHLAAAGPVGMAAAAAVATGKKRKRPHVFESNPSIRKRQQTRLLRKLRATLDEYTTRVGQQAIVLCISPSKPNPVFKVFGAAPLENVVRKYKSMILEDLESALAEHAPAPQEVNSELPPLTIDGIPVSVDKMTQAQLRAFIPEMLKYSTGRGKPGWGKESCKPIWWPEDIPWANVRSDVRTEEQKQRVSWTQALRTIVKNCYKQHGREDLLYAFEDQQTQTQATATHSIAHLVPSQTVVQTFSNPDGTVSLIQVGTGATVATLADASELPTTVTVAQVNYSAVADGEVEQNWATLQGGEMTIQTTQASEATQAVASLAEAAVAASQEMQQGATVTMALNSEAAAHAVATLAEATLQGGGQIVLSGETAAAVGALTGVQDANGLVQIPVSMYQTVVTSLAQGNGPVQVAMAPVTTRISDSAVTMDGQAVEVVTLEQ

The nature of experiment [6]: ATG_NFI_CIS: Attagene CIS-FACTORIAL HepG2 Assay for human Nuclear Factor I (NFI) (AID 2282989). Particulars: HepG2 cis-regulatory reporter, NFI response element transcription; actives raise or lower the signal. In short, it runs like this: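 After transient transfection of HepG2 with cis-promoter reporter constructs and 24 h dosing, RNA is reverse-transcribed, amplified, 6-FAM end-labelled and HpaI-digested before capillary analysis. Bidirectional curve fitting against DMSO.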

In experiment [7] the target is Myc proto-oncogene protein (Homo sapiens) (UniProt P01106). Put plainly: ATG_Myc_CIS: Attagene CIS-FACTORIAL HepG2 Assay for human Myelocytomatosis (Myc) Proto-Oncogene Transcription Factor (AID 2282990). The settings on record: HepG2, Attagene cis-reporter transcription factor activity; actives raise or lower the signal. Summed up:
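HepG2 cells transiently transfected with multiple cis-promoter-driven reporter transcription units, so endogenous TF activity is read. After 24 h compound exposure, reporter mRNA was quantified by RT-PCR, 6-FAM labelling, HpaI digestion and capillary electrophoresis; bidirectional fit versus DMSO.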

Experiment [8] is described as follows: ATG_NF_kB_CIS: Attagene CIS-FACTORIAL HepG2 Assay for human Nuclear Factor Kappa B (NF-kB) (AID 2282991). The settings on record: HepG2 Attagene cis-factorial NF-kB reporter mRNA; actives raise or lower the signal. Summed up: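 HepG2 cells transiently transfected with multiplexed cis-element reporter units measuring endogenous transcription factor activity; reporter mRNA read 24 h after dosing by RT-PCR, fluorescent labelling, HpaI digestion and capillary electrophoresis. Bidirectional fit against DMSO baseline.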

The nature of experiment [9]: ATG_NRF2_ARE_CIS: Attagene CIS-FACTORIAL HepG2 Assay for human Nuclear Factor Erythroid 2 Related Factor 2 (NFR2) response to Antioxidant Response Elements (ARE) (AID 2282992). Particulars: HepG2 Attagene ARE/NRF2 reporter, transcription factor activity; actives raise or lower the signal. In short, it runs like this:
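Readout: reporter mRNA quantified by RT-PCR plus FAM-labelled primer extension, HpaI digestion and capillary electrophoresis, 24 h after dosing transfected HepG2 cells. Gain or loss of signal is fitted bidirectionally against DMSO baseline.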

Experiment [10] in a line: ATG_Oct_MLP_CIS: Attagene CIS-FACTORIAL HepG2 Assay for human Octamer-Binding Transcription Factor (Oct) (AID 2282993). The settings on record: HepG2 Attagene cis-factorial Oct reporter, mRNA; actives raise or lower the signal. In short, it runs like this:
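Cells of the HepG2 line express promoter-controlled reporter sequences whose mRNA levels, after 24 h treatment, are measured by RT-PCR and capillary electrophoresis. Increases and decreases are scored relative to DMSO.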

Experiment [11] has as its target Cellular tumor antigen p53 (Homo sapiens) (UniProt P04637). Put plainly: ATG_p53_CIS: Attagene CIS-FACTORIAL HepG2 Assay for human p53 Transcription Factor (AID 2282994). Particulars: HepG2 p53 cis-element reporter, Attagene mRNA; actives raise or lower the signal. Summed up: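 Read-out: reporter mRNA by RT-PCR plus capillary electrophoresis with fluorescence detection. Human HepG2 liver cells carried transfected multi-reporter cis-element constructs, dosed 24 h. Gain or loss of signal fitted bidirectionally against DMSO control.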

In experiment [12] the target is Oxysterols receptor LXR-alpha (Homo sapiens) (UniProt Q13133). Put plainly: ATG_LXRa_TRANS: Attagene TRANS-FACTORIAL HepG2 Assay for human Liver X Receptor alpha (LXRa) (AID 2282980; active = hit-call score of the fitted dose curve at least 0.9, where 1 is the maximum). Particulars: HepG2 Attagene TRANS reporter, LXRa transactivation. Summed up: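 HepG2 cells transiently transfected with GAL4-UAS reporter units for chimeric NR-Gal4 proteins, exposed to chemicals for 24 h. Reporter mRNA quantified by RT-PCR and capillary electrophoresis; gain of signal fitted relative to DMSO.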
Chain of Oxysterols receptor LXR-alpha (Homo sapiens) (Q13133 whole entry, looked up, the tested form may be a part): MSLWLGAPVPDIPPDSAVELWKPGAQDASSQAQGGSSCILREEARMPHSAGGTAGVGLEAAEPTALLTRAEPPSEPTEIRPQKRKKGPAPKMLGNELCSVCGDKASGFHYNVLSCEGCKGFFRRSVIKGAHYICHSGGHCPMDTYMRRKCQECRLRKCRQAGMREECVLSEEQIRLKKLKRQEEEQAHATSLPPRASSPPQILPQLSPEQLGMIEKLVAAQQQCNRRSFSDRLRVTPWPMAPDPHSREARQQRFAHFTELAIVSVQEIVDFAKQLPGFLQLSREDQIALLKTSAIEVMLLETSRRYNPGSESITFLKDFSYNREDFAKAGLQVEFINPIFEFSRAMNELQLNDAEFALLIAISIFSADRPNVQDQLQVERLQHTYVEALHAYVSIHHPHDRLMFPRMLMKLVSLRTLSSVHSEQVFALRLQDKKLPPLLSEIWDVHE

The target in experiment [13] is Hepatocyte nuclear factor 4-alpha (Homo sapiens) (UniProt P41235). Put plainly: ATG_HNF4a_TRANS: Attagene TRANS-FACTORIAL HepG2 Assay for human Hepatocyte Nuclear Factor 4 alpha (HNF4a) (AID 2282982; active = hit-call score of the fitted dose curve at least 0.9, where 1 is the maximum). Particulars: HepG2 HNF4a transactivation reporter, mRNA readout. In short, it runs like this:
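Using HepG2 liver cells transfected with GAL4-UAS reporter units, chemical-induced mRNA increases were assessed after 24 hours. Fluorescent RT-PCR fragments were separated by capillary electrophoresis and compared with DMSO negative controls.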

A short description of experiment [14]: BSK_3C_TissueFactor: BioMAP Diversity Plus: 3C Assay for Tissue Factor Biomarker Activity (AID 2282997). Particulars: BioMAP 3C HUVEC, tissue factor biomarker readout; actives raise or lower the signal. In short, it runs like this:
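Tissue Factor measured by ELISA, 24 h after treatment of primary HUVEC in the BioMAP 3C setting.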

The nature of experiment [15]: BSK_3C_uPAR: BioMAP Diversity Plus: 3C Assay for Urokinase-type plasminogen activator receptor (uPAR) Biomarker Activity (AID 2282998). Particulars: BioMAP 3C HUVEC, uPAR biomarker ELISA; actives raise or lower the signal. Summed up: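 Endothelial primary cells of human umbilical vein origin received test chemical; 24 h later uPAR was assayed by ELISA. Fitting was bidirectional, DMSO as negative control.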
A general note: In an ELISA, binding on a coated surface is turned into a signal by an enzyme label.

Experiment [16] can be described thus: BSK_3C_VCAM1: BioMAP Diversity Plus: 3C Assay for Vascular cell adhesion molecule 1 (VCAM1) Biomarker Activity (AID 2282999). The settings on record: BioMAP 3C HUVEC, VCAM1 ELISA, cytokine-stimulated; actives raise or lower the signal. In short, it runs like this: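 Vascular primary endothelium (human umbilical vein) was exposed to chemicals and assayed 24 h later. VCAM-1 levels came from ELISA, with DMSO serving as baseline for bidirectional fitting.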

Experiment [17] is described as follows: ATG_M_06_TRANS: Attagene TRANS-FACTORIAL HepG2 Assay for M06 Transcription Factor (Internal Marker) (AID 2282983; active = hit-call score of the fitted dose curve at least 0.9, where 1 is the maximum;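 also: reporter transcript level by RT-PCR then capillary electrophoresis fluorescence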). Particulars: HepG2 Attagene TRANS M06 internal marker reporter. Summed up: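 mRNA levels of a reporter transcript, quantified as FAM fluorescence on capillary electrophoresis, served as readout. HepG2 cells expressing exogenous GAL4-chimera reporter constructs were exposed for 24 h. Gain of signal over DMSO was evaluated.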

Chain of Oxysterols receptor LXR-beta (Homo sapiens) (P55055 whole entry, looked up, the tested form may be a part): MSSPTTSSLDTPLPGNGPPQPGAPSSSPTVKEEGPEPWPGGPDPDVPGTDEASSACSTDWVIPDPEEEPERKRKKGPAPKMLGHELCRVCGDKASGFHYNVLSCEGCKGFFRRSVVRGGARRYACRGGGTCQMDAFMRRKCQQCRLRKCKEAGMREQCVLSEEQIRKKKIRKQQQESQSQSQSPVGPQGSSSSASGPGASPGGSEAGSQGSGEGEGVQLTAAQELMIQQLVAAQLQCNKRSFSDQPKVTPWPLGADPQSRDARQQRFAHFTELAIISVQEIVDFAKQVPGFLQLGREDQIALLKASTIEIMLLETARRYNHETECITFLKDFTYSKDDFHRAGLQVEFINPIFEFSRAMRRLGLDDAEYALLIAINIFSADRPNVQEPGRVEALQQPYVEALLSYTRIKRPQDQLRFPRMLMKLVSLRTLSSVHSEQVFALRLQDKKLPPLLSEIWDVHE
Chain of Cellular tumor antigen p53 (Homo sapiens) (P04637 whole entry, looked up): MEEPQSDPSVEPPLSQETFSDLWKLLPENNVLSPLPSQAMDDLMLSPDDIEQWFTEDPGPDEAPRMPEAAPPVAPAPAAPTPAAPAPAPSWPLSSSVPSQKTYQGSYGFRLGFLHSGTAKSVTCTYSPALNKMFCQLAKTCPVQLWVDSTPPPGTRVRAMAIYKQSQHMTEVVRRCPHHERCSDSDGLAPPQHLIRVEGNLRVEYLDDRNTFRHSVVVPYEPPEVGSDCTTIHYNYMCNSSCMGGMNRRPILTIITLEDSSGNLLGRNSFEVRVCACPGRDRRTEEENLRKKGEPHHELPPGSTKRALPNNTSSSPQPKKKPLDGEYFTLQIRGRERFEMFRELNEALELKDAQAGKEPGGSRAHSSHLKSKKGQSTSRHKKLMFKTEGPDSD
Chain of Nuclear receptor subfamily 4 group A member 2 (Homo sapiens) (P43354 whole entry, looked up, the tested form may be a part): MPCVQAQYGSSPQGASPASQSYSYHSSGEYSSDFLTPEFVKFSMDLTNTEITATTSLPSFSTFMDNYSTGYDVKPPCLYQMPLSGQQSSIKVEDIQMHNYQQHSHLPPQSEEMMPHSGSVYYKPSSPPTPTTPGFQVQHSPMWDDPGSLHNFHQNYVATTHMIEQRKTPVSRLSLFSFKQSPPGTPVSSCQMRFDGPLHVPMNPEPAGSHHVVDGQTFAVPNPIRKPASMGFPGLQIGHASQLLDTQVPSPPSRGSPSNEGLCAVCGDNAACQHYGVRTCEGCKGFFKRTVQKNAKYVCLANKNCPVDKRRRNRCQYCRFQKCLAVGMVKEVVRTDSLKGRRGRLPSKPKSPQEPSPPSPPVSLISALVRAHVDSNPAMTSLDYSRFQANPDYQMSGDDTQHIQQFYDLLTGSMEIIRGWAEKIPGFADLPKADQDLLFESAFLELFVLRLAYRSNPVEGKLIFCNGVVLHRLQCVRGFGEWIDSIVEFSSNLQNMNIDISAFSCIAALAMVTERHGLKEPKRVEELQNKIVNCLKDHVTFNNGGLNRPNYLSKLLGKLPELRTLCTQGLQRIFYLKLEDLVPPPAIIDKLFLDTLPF
Chain of Hepatocyte nuclear factor 4-alpha (Homo sapiens) (P41235 whole entry, looked up, the tested form may be a part): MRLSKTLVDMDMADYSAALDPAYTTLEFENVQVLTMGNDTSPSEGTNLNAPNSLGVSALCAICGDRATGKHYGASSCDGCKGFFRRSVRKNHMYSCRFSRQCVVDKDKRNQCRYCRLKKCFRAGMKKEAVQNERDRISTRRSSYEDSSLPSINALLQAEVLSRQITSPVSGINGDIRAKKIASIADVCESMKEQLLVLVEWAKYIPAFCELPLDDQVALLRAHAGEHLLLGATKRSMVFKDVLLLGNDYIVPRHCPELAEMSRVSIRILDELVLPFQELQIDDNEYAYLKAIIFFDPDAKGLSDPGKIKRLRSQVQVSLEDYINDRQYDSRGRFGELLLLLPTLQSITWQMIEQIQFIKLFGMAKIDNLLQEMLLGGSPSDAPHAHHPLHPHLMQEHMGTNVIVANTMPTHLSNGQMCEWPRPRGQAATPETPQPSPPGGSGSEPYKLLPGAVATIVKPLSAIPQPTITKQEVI
Chain of Myc proto-oncogene protein (Homo sapiens) (P01106 whole entry, looked up): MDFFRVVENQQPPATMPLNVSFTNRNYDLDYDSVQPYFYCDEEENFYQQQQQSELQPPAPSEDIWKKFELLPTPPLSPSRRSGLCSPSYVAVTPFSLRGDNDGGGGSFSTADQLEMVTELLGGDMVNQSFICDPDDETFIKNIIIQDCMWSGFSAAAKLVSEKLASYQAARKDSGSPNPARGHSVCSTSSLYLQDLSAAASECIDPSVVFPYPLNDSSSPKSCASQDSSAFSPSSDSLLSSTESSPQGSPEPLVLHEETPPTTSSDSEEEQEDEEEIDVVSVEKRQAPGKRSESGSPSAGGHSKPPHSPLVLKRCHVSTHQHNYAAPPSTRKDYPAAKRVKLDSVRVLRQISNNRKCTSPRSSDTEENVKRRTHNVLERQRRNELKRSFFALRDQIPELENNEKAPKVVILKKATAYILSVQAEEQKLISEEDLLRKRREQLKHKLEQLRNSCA

`NCCN1CCNCC1`: the molecule was classed as inactive in experiment [1], in experiment [2], in experiment [3], in experiment [4], in [5] and in [6]. Besides, the outcome in experiment [7], in experiment [8], in experiment [9], in experiment [10] and in [11] was inactive.

`CC(=O)Oc1c(C)c(C)c2c(c1C)CC[C@@](C)(CCC[C@H](C)CCC[C@H](C)CCCC(C)C)O2`: the result in [1], in [2], in [3], in [4], in experiment [5] and in experiment [6] was inactive. For the same molecule, the call in experiment [7], in experiment [10] and in experiment [11] was inactive.

For the molecule `COC(=O)c1cccc(C(=O)OC)c1`, the molecule was classed as inactive in [12], in experiment [4], in experiment [5], in [6], in experiment [7] and in experiment [11]. In addition, the AC50 in [9] is 24.7 µM (active).

On to `COc1ccc(C(C)=O)cc1`, for which the call in experiment [1], in experiment [3], in experiment [5], in experiment [7] and in experiment [9] was inactive.

For the molecule `COc1cc(OC)c2ccc(=O)oc2c1`, the result in [13], in experiment [3], in experiment [4], in experiment [5], in experiment [6] and in [8] was inactive. Moreover, the call in [10] was inactive.

On to `O=S1(=O)CC=CC1`, for which the result in [13], in experiment [4], in experiment [5], in experiment [6], in experiment [7] and in experiment [8] was inactive. The molecule was called inactive in experiment [9], in experiment [10] and in [11].

For `CCC(CC)CO`, the molecule was called inactive in experiment [13], in experiment [4], in experiment [5], in experiment [6], in experiment [7] and in experiment [8]. Also, the outcome in experiment [9] and in experiment [10] was inactive.

For the molecule `OC[C@@H](O)[C@H](O)[C@@H](O)[C@@H](O)CO`, the call in [13], in [2], in experiment [4], in experiment [5], in experiment [6] and in [7] was inactive. The molecule was called inactive in [8], in [9] and in experiment [11].

Consider `O=C(O)C(F)(F)OC(F)(F)C(F)(F)OC(F)(F)C(F)(F)C(F)(F)C(F)(F)F`, for which the outcome in [14], in experiment [15] and in experiment [16] was inactive. Besides, the AC50 in experiment [15] is 38.7 µM (active).

On to `CC(C)CCCC(C)(C)O`, for which the outcome in experiment [2], in experiment [4], in [5], in experiment [6], in experiment [7] and in [8] was inactive. The result in experiment [9], in experiment [10], in experiment [11], in [14], in experiment [15] and in experiment [16] was inactive.

As for `CCCCN(CCO)CCO`, the call in experiment [17], in experiment [4], in experiment [5], in experiment [6], in experiment [7] and in experiment [8] was inactive. For the same molecule, the call in experiment [9], in experiment [11], in experiment [14], in [15] and in [16] was inactive.

As for `CCCCCCCOC(C)=O`, the result in [17], in [3], in [4], in experiment [5], in experiment [7] and in experiment [9] was inactive. Moreover, the molecule was called inactive in experiment [10] and in experiment [11].

Take `O=C(O)C(F)(F)C(F)(F)C(F)(F)C(F)(F)C(F)(F)C(F)(F)C(F)(F)C(F)F`: the result in [14], in [15] and in experiment [16] was inactive.

Consider `CCCCCCCCCCO[C@@H]1O[C@H](CO)[C@@H](O)[C@H](O)[C@H]1O`, for which the outcome in [3], in experiment [4], in [5], in experiment [7] and in [10] was inactive. Further, the AC50 in experiment [9] is 100 µM (active).
